The target of one assay is Albumin (Bos taurus) (UniProt P02769). Put plainly: bovine serum albumin binders on microarray, profiling panel, artefact control for SMM control protein annotation, biochemical, small-molecule microarray, Alexa647 label, 635/667 nm fluorescence (AID 1118).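 Further: score merges 667 nm emission intensity and signal-to-noise per printed compound spot.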 The conditions noted are these: BSA-A647 binding, fluorescence 635 nm, higher = more signal.
A short description of assay [1]: small-molecule microarray binders of probe aXIP, primary screen, biochemical, NeuroSMM set, 635/667 nm fluorescence (AID 1119).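 Further: probe is the protein aXip251-270 applied at 1 µg/mL to compound-printed slides; binding of probe to printed compounds measured as 667 nm fluorescence plus signal to noise.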 The conditions noted are these: higher = more signal, called active from +8 up or from −8 down.
A short description of assay [2]: small-molecule binders of probe aNOTCH3, primary screen, biochemical, small-molecule microarray, 635/667 nm fluorescence (AID 1120).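 Further: probe is a biotin-tagged antibody raised against NOTCH3 rather than NOTCH3 protein; score merges spot fluorescence near 667 nm with spot signal to noise.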 The conditions noted are these: higher = more signal.
Assay [3] can be described thus: small-molecule binders of probe aNOTCH2, primary screen, biochemical, small-molecule microarray, 635/667 nm fluorescence (AID 1121).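 Further: score merges feature fluorescence read at 667 nm with its signal to noise.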 The conditions noted are these: higher = more signal.
The target of assay [4] is Carbonic anhydrase 2 (Homo sapiens) (UniProt P00918). Put plainly: CAII small-molecule binders, profiling panel, biochemical, small-molecule microarray, Alexa647-labelled CAII (AID 1122). The conditions noted are these: CAII-A647 binding fluorescence, higher = more signal.
The nature of assay [5]: COS7 lysate on small-molecule microarray, probe aHis, 635 nm (AID 1123).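 Further: z-score combines 667nm fluorescence intensity with signal-to-noise per printed compound spot.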 The conditions noted are these: COS7 cell lysate, fluorescence, higher = more signal.
Assay [6] in a line: compound binding in COS7 lysate, probe aLAP1, primary screen, cell lysate, small-molecule microarray (AID 1124).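 Further: lysate comes from COS7 cells expressing LAP1 and is applied at 0.3 µg/mL; score merges spot fluorescence near 667 nm with signal-to-noise over triplicate slides.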 The conditions noted are these: probe aLAP1, fluorescence, higher = more signal.
Another assay deals with Sam68 (KHDRBS1). The assay can be described thus: Sam68 small-molecule binders, primary screen, biochemical, small-molecule microarray, 635 nm fluorescence (AID 1125).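 Further: score merges 667 nm channel intensity with signal to noise over triplicate slides.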 The conditions noted are these: small-molecule microarray binding, higher = more signal.
Assay [7] deals with Chordin-like protein 2 (CHRDL2). The assay can be described thus: CHRDL2 small-molecule binders, primary screen, biochemical, small-molecule microarray, 635 nm fluorescence (AID 1126).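 Further: printed compound slides probed with Chrdl2 protein at 4 µg/mL for 1 h at 4 C; score merges 667 nm emission intensity with signal to noise over three replicate slides.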 The conditions noted are these: small-molecule microarray binding, fluorescence 635 nm; higher = more signal.
Assay [8] addresses Concanavalin-A (Canavalia ensiformis) (UniProt P02866). The assay can be described thus: ConA small-molecule binders, primary screen, artefact control for SMM control protein annotation, biochemical, small-molecule microarray, Alexa647 label, 635 nm (AID 1127).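 Further: z combines 667 nm emission intensity with signal-to-noise across three replicate slides.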 The conditions noted are these: ConA-A647 binding fluorescence, higher = more signal.
A short description of assay [9]: anti-His antibody binders, primary screen, artefact control for SMM control protein annotation, biochemical, small-molecule microarray, 635 nm fluorescence (AID 1128).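 Further: score merges feature fluorescence with signal-to-noise for each printed compound spot.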 The conditions noted are these: anti-His Alexa647 antibody binding, higher = more signal.
For assay [10], the system named is Human papillomavirus type 1a E7 protein (residues 1-88). The assay can be described thus: HPV1a E7 small-molecule binders, primary screen, biochemical, small-molecule microarray, residues 1-88, 635 nm (AID 1129). The conditions noted are these: small-molecule microarray binding, fluorescence 635 nm; higher = more signal.
Assay [11] addresses Focal adhesion kinase 1 (Homo sapiens) (UniProt Q05397). Put plainly: small-molecule microarray binders of FAK, primary screen, biochemical, 635/667 nm fluorescence, BSA, DTT (AID 1130).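 Further: composite of spot emission at 667 nm and signal to noise over triplicate slides.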 The conditions noted are these: PTK2 binding, 635 nm fluorescence, higher = more signal.
The subject of assay [12] is Fibrinogen (Alexa647-labelled). The assay can be described thus: fibrinogen binders on compound microarrays, profiling panel, artefact control for SMM control-protein annotation, biochemical, small-molecule microarray, 635/667 nm fluorescence (AID 1131).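 Further: z-score merges 667 nm fluorescence with per-spot signal-to-noise over triplicate slides.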 The conditions noted are these: fibrinogen-A647 binding fluorescence, higher = more signal.
Assay [13] has as its target Follistatin (Homo sapiens) (UniProt P19883). The assay can be described thus: follistatin binders on small-molecule microarrays, primary screen, biochemical, small-molecule microarray, 635/667 nm fluorescence (AID 1132). The conditions noted are these: FST binding, 635 nm fluorescence, higher = more signal.
In assay [14] the target is Fibroblast growth factor 2 (Homo sapiens) (UniProt P09038). Put plainly: FGF2 binders on small-molecule microarrays, primary screen, biochemical, small-molecule microarray, 635/667 nm fluorescence (AID 1133). The conditions noted are these: small-molecule microarray binding, FGF2, fluorescence 635/667; higher = more signal.
Assay [15] can be described thus: mitochondrial membrane potential change in A549 cells, profiling panel, cell-based, JC-1 fluorescence, basal, 24 h, 100 nL (AID 1138).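 Further: A549 lung adenocarcinoma cells under basal conditions with no added stimulus; test concentration not given here.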 The conditions noted are these: higher = more signal.
The subject of the next assay is Lefty1. The assay can be described thus: Lefty1 binders on small-molecule microarrays, primary screen, biochemical, small-molecule microarray, 635/667 nm fluorescence (AID 1139). The conditions noted are these: small-molecule microarray binding, fluorescence 635/667; higher = more signal.
In assay [16] the test system is wheat germ agglutinin (Triticum aestivum), Alexa647-labelled. Put plainly: wheat germ agglutinin binders on compound microarrays, profiling panel, artefact control for SMM control-protein annotation, biochemical, small-molecule microarray, 635/667 nm fluorescence (AID 1140).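 Further: score merges 667 nm feature emission with signal to noise over triplicate slides.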 The conditions noted are these: WGA-A647 binding, 635 nm fluorescence, higher = more signal.

The target of assay [17] is Luciferin 4-monooxygenase (Photinus pyralis) (UniProt P08659). Put plainly: firefly luciferase enzyme inhibitors, primary screen, biochemical, luminescence, purified enzyme, 2006 set (AID 1141).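 Further: cell-free assay with purified firefly luciferase at 100 ng per well in PBS; test concentration not given here.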 The conditions noted are these: SteadyGlo luminescence, 30 min, higher = more signal, called active from +8 up or from −8 down.

Activity calls are given as the source filed them.

From PubChem BioAssay come the findings set out here.

Albumin (Bos taurus), sequence (P02769 whole entry, looked up): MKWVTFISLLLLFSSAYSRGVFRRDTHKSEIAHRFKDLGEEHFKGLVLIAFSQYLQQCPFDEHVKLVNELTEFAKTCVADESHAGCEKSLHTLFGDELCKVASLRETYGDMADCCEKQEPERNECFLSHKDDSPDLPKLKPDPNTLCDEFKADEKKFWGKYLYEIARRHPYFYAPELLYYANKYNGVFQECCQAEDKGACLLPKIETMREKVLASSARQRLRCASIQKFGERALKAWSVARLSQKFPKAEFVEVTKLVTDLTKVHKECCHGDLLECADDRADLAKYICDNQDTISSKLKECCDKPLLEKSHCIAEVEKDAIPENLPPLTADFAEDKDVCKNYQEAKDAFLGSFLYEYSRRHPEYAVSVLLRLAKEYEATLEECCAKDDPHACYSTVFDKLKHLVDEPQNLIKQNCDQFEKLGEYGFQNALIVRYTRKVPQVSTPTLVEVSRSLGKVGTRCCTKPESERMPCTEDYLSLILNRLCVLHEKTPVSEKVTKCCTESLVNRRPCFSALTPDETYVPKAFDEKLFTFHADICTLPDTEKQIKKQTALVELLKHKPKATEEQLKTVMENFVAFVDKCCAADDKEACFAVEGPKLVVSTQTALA
Fibroblast growth factor 2 (Homo sapiens), sequence (P09038 whole entry, looked up): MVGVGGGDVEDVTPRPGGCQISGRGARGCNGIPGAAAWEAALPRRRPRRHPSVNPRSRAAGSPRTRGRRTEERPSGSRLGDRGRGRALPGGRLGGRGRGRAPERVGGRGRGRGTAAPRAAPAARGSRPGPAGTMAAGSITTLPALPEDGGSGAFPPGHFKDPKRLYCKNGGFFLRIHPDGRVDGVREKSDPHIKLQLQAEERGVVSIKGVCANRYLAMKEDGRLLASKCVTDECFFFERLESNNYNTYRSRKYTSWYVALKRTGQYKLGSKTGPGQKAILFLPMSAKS
Focal adhesion kinase 1 (Homo sapiens), sequence (Q05397 whole entry, looked up): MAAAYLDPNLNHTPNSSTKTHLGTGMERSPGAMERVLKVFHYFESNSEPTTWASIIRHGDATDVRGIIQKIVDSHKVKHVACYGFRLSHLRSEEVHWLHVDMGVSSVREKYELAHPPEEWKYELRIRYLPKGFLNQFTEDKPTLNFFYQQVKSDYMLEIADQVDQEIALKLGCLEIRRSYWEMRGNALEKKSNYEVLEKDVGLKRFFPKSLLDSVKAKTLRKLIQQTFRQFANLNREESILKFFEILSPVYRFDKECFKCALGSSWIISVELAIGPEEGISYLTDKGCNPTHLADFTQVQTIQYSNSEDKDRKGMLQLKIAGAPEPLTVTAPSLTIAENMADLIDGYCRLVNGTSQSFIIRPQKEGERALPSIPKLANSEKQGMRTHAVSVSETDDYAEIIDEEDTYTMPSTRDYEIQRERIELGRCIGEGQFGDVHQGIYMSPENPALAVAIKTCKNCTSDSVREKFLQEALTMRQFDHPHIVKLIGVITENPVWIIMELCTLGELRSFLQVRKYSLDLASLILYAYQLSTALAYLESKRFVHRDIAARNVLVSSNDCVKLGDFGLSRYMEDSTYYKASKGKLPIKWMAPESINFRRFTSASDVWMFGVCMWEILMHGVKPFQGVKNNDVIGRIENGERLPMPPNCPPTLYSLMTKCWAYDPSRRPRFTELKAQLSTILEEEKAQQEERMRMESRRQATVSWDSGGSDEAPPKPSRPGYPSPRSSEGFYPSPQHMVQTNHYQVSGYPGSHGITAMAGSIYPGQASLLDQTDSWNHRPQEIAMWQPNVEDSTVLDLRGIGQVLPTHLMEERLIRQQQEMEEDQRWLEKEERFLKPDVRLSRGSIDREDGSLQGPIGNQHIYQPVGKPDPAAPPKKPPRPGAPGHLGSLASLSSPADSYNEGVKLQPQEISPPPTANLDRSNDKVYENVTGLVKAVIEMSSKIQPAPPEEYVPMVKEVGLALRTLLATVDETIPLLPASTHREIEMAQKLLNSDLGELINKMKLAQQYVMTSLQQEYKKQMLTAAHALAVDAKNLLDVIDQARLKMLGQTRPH
Concanavalin-A (Canavalia ensiformis), sequence (P02866 whole entry, looked up): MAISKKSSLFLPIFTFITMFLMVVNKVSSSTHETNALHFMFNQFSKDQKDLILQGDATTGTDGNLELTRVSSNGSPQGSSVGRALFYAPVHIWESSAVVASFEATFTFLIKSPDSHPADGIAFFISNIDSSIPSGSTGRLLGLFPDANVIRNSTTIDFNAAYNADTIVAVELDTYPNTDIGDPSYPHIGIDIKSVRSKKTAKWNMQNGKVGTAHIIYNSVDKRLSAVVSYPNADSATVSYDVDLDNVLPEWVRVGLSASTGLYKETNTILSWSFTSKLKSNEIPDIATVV
Luciferin 4-monooxygenase (Photinus pyralis), sequence (P08659 whole entry, looked up): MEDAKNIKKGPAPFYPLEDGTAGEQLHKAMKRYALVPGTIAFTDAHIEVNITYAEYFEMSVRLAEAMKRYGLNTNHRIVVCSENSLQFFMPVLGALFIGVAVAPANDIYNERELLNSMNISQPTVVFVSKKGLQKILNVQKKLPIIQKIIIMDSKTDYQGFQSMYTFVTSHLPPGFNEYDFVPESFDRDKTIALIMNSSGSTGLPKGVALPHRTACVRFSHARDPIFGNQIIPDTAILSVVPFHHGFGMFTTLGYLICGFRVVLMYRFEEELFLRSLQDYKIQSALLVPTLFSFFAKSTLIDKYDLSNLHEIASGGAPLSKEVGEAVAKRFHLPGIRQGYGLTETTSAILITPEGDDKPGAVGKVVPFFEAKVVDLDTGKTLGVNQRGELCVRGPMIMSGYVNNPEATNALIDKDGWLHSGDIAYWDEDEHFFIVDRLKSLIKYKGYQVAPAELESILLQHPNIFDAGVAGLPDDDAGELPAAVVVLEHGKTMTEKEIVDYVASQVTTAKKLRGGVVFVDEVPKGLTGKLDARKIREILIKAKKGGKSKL
Follistatin (Homo sapiens), sequence (P19883 whole entry, looked up): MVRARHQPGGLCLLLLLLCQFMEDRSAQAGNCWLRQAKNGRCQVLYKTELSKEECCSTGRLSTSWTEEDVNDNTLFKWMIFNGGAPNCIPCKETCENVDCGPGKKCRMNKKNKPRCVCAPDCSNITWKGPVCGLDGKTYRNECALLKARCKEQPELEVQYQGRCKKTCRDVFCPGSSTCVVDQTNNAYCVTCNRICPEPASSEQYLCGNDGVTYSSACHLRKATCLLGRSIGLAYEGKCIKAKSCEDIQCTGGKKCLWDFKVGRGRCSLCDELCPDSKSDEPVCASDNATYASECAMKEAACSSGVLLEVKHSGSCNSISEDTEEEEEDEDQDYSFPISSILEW

As for `C=C(COC)/C(=C/C[C@H](OC(C)=O)c1ccc(CO)o1)c1cnc2ccccc2c1`, the composite z-score in the assay with Albumin (Bos taurus) was 0.15; in [2], 0.116; in assay [3] it was -0.11; in assay [4], 0.969; in assay [5], 1.25; in [6] it was -0.105. Further, the composite z-score in the assay with Sam68 (KHDRBS1) came out at 1.29; in [7], 1.14; in assay [8], 1.09; in assay [9], 1.28; in assay [10], 1.17; in assay [11], 0.284. Further, the composite z-score in assay [12] is -0.0185; in [13] it was 1.42; in [14], 1.31; in the assay on Lefty1, 1.58; in assay [16], 1.35. The composite Z-score in assay [1] is 0.837 (inactive). In addition, the figures for the z-score in [15] and in assay [17] were 0.861 and -2.1 (inactive), respectively.
Turning to `CC(CO)N1C(=O)[C@@H]2C3C(=O)OCCC/C=C\[C@H]3OC23C=CCN(Cc2ccccc2)C(=O)[C@@H]13` (stereo not given in full), the composite z-score is -0.656 with Albumin (Bos taurus); -0.189 in assay [2]; -0.177 in [3]; 0.866 in assay [4]; -0.255 in [5]; -0.285 in assay [6]. In addition, the composite z-score was -0.164 in the assay on Sam68 (KHDRBS1); -1.64 in assay [7]; -2.2 in assay [8]; -1.18 in assay [9]; -1.47 in assay [10]; -0.55 in assay [11]. Further, the composite z-score in assay [12] was -1.52; in assay [13], -0.742; in assay [14] it was -0.426; in the assay on Lefty1, -0.532; in assay [16], -1.54. Besides, the composite Z-score in [1] is -0.427 (inactive). The z-score in assay [15] is 0.935; in [17], -1.56 (inactive).
Take `COc1c(C)cc(-c2cc3c(c(CCc4ccccc4)n2)[Si](C(C)C)(C(C)C)OC3)cc1C`: the composite z-score is -0.296 with Albumin (Bos taurus); 0.0179 in assay [2]; 0.0049 in assay [3]; 0.2 in [4]; 0.614 in assay [5]; 0.427 in [6]. Further, the composite z-score is 1.07 in the assay on Sam68 (KHDRBS1); 0.0922 in [7]; -0.17 in assay [8]; -0.611 in [9]; 0.654 in assay [10]; 0.158 in [11]. For the same compound, the composite z-score in assay [12] was -0.074; in assay [13], 0.483; in assay [14], 0.0057; in the assay on Lefty1 it was 0.251; in assay [16], -0.442. For the same compound, in [1], the composite Z-score is 0.0537 (inactive). In addition, the results for the z-score in assay [15] and in assay [17] were 2.24 and -0.374 (inactive), respectively.
As for `C[N+](C)(C)CCCCNC(=O)[C@@H]1C[C@@H]2C(=O)NCC(=O)N2[C@@H]1c1cccc(OCCO)c1`, the composite z-score was -0.656 in the assay with Albumin (Bos taurus); 0.0297 in [2]; -0.19 in [3]; 0.434 in assay [4]; 2.15 in assay [5]; 1.27 in [6]. Besides, the composite z-score was 0.781 in the assay with Sam68 (KHDRBS1); 1.29 in assay [7]; 1.14 in assay [8]; 2.59 in assay [9]; 1.15 in assay [10]; -0.421 in assay [11]. The composite z-score came out at 0.78 in [12]; 1.49 in [13]; 1.94 in [14]; 1.6 in the assay on Lefty1; 1.02 in assay [16]. Further, the composite Z-score in [1] was 0.617 (inactive). Besides, the values for the z-score in assay [15] and in assay [17] were 1.87 and -1.9 (inactive), respectively.
Turning to `C=CC[C@]1(C(=O)N2CCCCC2)COC(c2ccc(OCCCO)cc2)=N1`, the composite z-score with Albumin (Bos taurus) is 0.837; in assay [2], -0.152; in assay [3], -0.173; in assay [4], 0.818; in assay [5], 2.22; in assay [6], 0.523. Moreover, the composite z-score with Sam68 (KHDRBS1) was -0.48; in assay [7], -0.802; in assay [8], -1.46; in assay [9] it was -1.2; in assay [10], 0.633; in assay [11] it was -0.0161. In addition, the composite z-score is -0.236 in assay [12]; -0.465 in [13]; -0.453 in [14]; -0.45 in the assay with Lefty1; -1.3 in [16]. In assay [1], the composite Z-score is -0.216 (inactive). The figures for the z-score in [15] and in assay [17] were 2.27 and -2.65 (inactive), respectively.
Regarding `COc1ccc([Si](C)(C)[C@@H]2[C@@H](CC(=O)N3CCC[C@H]3CO)O[C@]3(C(=O)N(Cc4ccc(I)cc4)c4ccccc43)[C@H]2C)cc1`, the composite z-score in the assay with Albumin (Bos taurus) is -1.32; in assay [2], -0.0328; in assay [3], -0.0707; in assay [4], -0.0226; in assay [5], 0.713; in assay [6] it was 0.147. Moreover, the composite z-score in the assay on Sam68 (KHDRBS1) was found to be 1.32; in assay [7], 1.06; in [8] it was 1.19; in assay [9] it was 1.14; in [10] it was 0.989; in assay [11] it was 0.178. The composite z-score came out at 0.584 in assay [12]; 1.34 in [13]; 1.56 in [14]; 1.12 in the assay with Lefty1; 1.07 in assay [16]. In addition, the composite Z-score in assay [1] was -0.36 (inactive). The z-score in assay [15] was 1.05; in assay [17] it was -0.765 (inactive).
